Screens deposited in PubChem BioAssay by NMMLSC.
Sampled rows, rich in hits. Any-hit rate of the full collection: about 1.1%.
MEP2 TOR yeast: modulators of MEP2-GFP levels in yeast, primary screen, S. cerevisiae, multiplex flow cytometry, MLPCN library; 0.51% of 330,000 active; GFP response vs DMSO, % at 10 µM; S. cerevisiae MEP2-GFP strain, 3 h; 100% = DMSO control level;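 active means GFP response versus DMSO above a set limit, roughly screen mean plus 3 SD, cut at about 180% in these data; inconclusive means fewer than 70 cells counted for a yeast strain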;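 further: median GFP fluorescence of the barcode-gated MEP2-GFP cells per well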
AGP1 TOR yeast: modulators of AGP1-GFP expression in yeast TOR pathway, primary screen, cell-based, multiplex flow cytometry, S. cerevisiae, MLPCN library | 3 h; GFP as percent of DMSO wells | GFP response vs DMSO, % at 10 µM | 0.02% of 320,000 active | AID 2066, 2009;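 active means GFP response relative to DMSO above a set limit, near screen average plus 3 SD, cut at about 150% in these data; inconclusive means fewer than 70 cells counted for the yeast strain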;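 further: median GFP channel fluorescence of the gated AGP1 strain per well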
CIT2-GFP yeast: modulators of CIT2-GFP expression in yeast, primary screen, S. cerevisiae, GFP fusion, multiplex flow cytometry, MLPCN library | S. cerevisiae CIT2-GFP strain, 3 h; 100 means same as DMSO wells | GFP response vs DMSO, % at 10 µM | 0.065% of 320,000 active;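 active means GFP response relative to DMSO above a set limit, near the screen mean plus 3 SD, cut at about 150% in these data; inconclusive means Fewer than 70 cells measured for a yeast strain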;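 further: ratio of well median GFP fluorescence to mean of DMSO wells on the plate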
LAP4-GFP MLPCN: modulators of LAP4-GFP expression in yeast, primary screen, S. cerevisiae, multiplex flow cytometry, MLPCN library | 3 h; median GFP as percent of DMSO wells | GFP response vs DMSO, % at 10 µM | 0.34% of 320,000 active;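 active means GFP response vs DMSO above a set limit, about the screen mean plus 3 SD, cut at about 150% in these data; inconclusive means under 70 cell events counted for the yeast strain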
VLA-4 inh: inhibition in human VLA-4 binding assay, primary screen, VLA-4 allosteric modulator project, MLPCN library, flow cytometry, VLA-4 expressing cells. Integrin alpha-4 (Homo sapiens), P13612. ligand binding flow cytometry. inhibition, % (about 7 µM as worked out from the volumes in the protocol). 0.2% of 330,000 active. AID 2557, 2010; in the data active means inhibition above about 50%
Target sequence (P13612 whole entry, looked up): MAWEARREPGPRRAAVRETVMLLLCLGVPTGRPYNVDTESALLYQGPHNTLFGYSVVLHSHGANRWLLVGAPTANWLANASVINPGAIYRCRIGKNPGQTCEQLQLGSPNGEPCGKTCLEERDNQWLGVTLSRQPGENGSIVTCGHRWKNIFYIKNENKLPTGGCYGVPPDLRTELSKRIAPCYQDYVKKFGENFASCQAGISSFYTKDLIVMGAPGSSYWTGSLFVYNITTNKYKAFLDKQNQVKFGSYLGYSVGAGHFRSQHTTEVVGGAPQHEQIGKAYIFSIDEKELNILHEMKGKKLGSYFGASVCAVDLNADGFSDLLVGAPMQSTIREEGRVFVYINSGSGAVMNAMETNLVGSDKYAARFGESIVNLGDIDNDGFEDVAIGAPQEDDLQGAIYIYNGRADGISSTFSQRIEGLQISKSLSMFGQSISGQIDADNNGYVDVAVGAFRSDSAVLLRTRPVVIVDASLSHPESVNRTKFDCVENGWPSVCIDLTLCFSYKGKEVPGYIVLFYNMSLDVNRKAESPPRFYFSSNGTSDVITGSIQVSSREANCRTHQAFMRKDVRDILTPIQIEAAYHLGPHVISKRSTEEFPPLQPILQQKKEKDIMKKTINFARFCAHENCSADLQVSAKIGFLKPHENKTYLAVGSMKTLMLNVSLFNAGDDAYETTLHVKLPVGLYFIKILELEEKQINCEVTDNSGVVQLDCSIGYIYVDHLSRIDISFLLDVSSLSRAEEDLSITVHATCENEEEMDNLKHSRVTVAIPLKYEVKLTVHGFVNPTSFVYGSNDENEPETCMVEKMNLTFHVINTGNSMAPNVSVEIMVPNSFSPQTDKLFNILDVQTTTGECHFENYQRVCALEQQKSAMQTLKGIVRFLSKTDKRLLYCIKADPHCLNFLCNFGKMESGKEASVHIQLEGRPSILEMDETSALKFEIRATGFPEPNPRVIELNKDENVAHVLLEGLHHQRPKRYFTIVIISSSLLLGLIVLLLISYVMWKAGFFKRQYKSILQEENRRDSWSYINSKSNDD
RPL19A TOR yeast: RPL19A-GFP expression modulators in yeast, primary screen, cell-based, S. cerevisiae, multiplex flow cytometry, MLPCN; S. cerevisiae RPL19A-GFP strain, 3 h; active compounds read low; percent response vs DMSO, % at 10 µM; 0.3% of 330,000 active; AID 2025, 2009;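 active means percent response vs DMSO below 50%; inconclusive means fewer than 70 events counted for the yeast strain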;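 further: median channel GFP fluorescence of the barcoded RPL19A-GFP strain; ratio of sample median GFP to plate DMSO average so 100% = DMSO; lower means less RPL19A-GFP as with rapamycin TOR inhibition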
The depositor's hits bear a star; u = inconclusive; x = no result given; [ ] = another dose, or the depositor's remark.

SMILES	MEP2 TOR yeast	AGP1 TOR yeast	CIT2-GFP yeast	LAP4-GFP MLPCN	VLA-4 inh	RPL19A TOR yeast
CCNc1nc(OC)nc(N(OC)S(=O)(=O)c2ccc(C)cc2)n1	99.3	89.9	101.4	87.0	9.5	99.4
O=[N+]([O-])c1cccc(S(=O)(=O)Nc2ccc3cn[nH]c3c2)c1	92.4	86.9	80.8	82.7	-0.6	98.2
COc1ccc(C(=O)NCCc2c[nH]c3ccccc23)cc1S(=O)(=O)N1CCOCC1	233.3*[may fluoresce violet]	u	u	84.3	3.3	x
CCC(NC(C)C)C(O)c1ccc(O)c2[nH]c(=O)ccc12 (stereo not drawn)	186.2*[may fluoresce violet]	u	u	103.5	5.1	42.4*[may fluoresce violet]
Cc1cc(-c2cc(C(=O)NC3CCCC3)on2)nc(NC2CCCC2)n1	85.5	82.3	85.7	134.9	9.2	91.7
CCOC(=O)C1=C(Cc2ccc(Cl)cc2)C(=O)c2ccccc2C1=O	106.0	66.8	81.1	189.7*	x	94.1
Cc1cccc(NC(=O)c2ccc3nc(N4CCOCC4)sc3c2)c1C	105.6	101.5	97.3	104.2	2.8	103.1
CCOC(=O)C(=CNc1cc(C(F)(F)F)ccc1N1CCOCC1)C(=O)OCC	97.8	95.5	98.2	106.7	-1.9	94.3
O=C(O)CCNC(=O)c1ccccc1	95.5	94.6	88.5	226.1*	37.0	80.1
NC(=O)c1ccccc1OCC(=O)c1ccc(Cl)cc1	194.6*	122.7	124.2	122.1	0.0	102.2
N#CC/C(N)=N/Nc1nc2ccccc2nc1Cc1ccccc1	105.8	99.8	105.3	100.2	-37.9	104.0
O=C(N=Nc1c(O)[nH]c2ccccc12)c1ccco1	492.9*	152.2*	108.4	196.6*	9.5	68.4
CC1CCCCN1c1ncnc(N)c1[N+](=O)[O-] (stereo not drawn)	102.0	107.0	99.4	111.5	-1.9	102.4
CCOC(=O)CN1C(=O)CSc2ccc(S(=O)(=O)N3CCCC3)cc21	97.6	107.2	106.3	105.6	7.1	104.5
CC(C)(C)C(=O)/C(=C\c1ccc([N+](=O)[O-])cc1)n1cncn1	92.3	79.9	76.6	190.0*	35.2	87.2
Cc1ccc2c(COC(=O)c3ccccc3F)cc(=O)oc2c1	412.9*[may fluoresce violet]	u	u	85.2	-1.8	55.4
COc1ccccc1OCC(=O)NNC(=O)Nc1ccccc1	94.0	100.3	97.3	99.9	7.6	100.5
O=C(Cn1cccc(C(F)(F)F)c1=O)c1ccc(Cl)cc1	105.2	100.7	93.0	105.8	-3.0	100.7
COc1ccc(N(C(=O)c2snc(C(N)=O)c2N)C(C(=O)NC2CCCC2)c2cc(OC)ccc2OC)cc1 (stereo not drawn)	235.8*[may fluoresce violet]	66.8	u	79.3	-8.9	53.8
Cn1c(=O)c(C(=O)NNC(=O)c2ccccc2F)c(O)c2ccccc21	90.6	95.0	79.3	92.1	12.0	108.3
O=C(CNC(=O)c1ccccc1)OCC(=O)c1ccccc1Cl	105.9	101.3	96.5	100.3	-16.9	105.2
COc1ccc(-c2nc3cnccn3c2NCc2ccccc2)cc1SC1CCCCC1	279.3*[may fluoresce violet]	u	u	65.9	-31.2	41.8*[may fluoresce violet]
O=C(Nc1nnc(-c2cccs2)o1)c1cc(-c2ccccc2)nc2ccccc12	94.3	85.1	84.6	152.4*	33.3	93.5
CCOc1ccccc1CN1CCN(CC2=Cc3cc(OC)ccc3OC2)CC1CCO (stereo not drawn)	205.2*[may fluoresce violet]	29.2	u	87.4	22.9	51.2
NC(=O)C1CCN(C(=O)CCc2nc3sc4c(c3c(=O)[nH]2)CCCC4)CC1	93.1	94.2	90.4	96.2	7.1	88.8
SMILES	MEP2 TOR yeast	AGP1 TOR yeast	CIT2-GFP yeast	LAP4-GFP MLPCN	VLA-4 inh	RPL19A TOR yeast
Clc1nssc1=Nc1nncs1	86.1	85.1	90.0	116.5	-9.4	96.4
COc1ccc(-c2nc(N)n(C(C)=O)n2)cc1	161.9	x	86.1	94.5	12.3	47.6*
Cc1ccc(S(=O)(=O)n2ccc(-c3cccc(OCc4c(F)cccc4Cl)c3)n2)cc1	330.9*[may fluoresce violet]	x	u	103.5	-0.7	74.0
C#CCOCCOCCOCCNc1nc(N2CCN(C(=O)CCCCCCCCCCNC(=O)Cn3cc(CCCCCN)nn3)CC2)nc(N2CCN(C(=O)CCCCCCCCCCNC(=O)[C@@H](CCC(=O)O)n3cc(CCCCCN)nn3)CC2)n1	90.5	84.2	88.5	145.3	-1.1	92.6
O=C(NCC(c1ccco1)N1CCN(c2ccc(F)cc2)CC1)C1CCCCC1 (stereo not drawn)	103.3	101.2	94.2	97.8	12.6	97.0
NNc1nc2c(-c3cccc(C(F)(F)F)c3)nnn2c2ccccc12	400.4*[may fluoresce violet]	21.4	u	122.5	-39.6	48.3*[may fluoresce violet]
CC(C)CNC(=O)[C@@H]1CSC2c3ccccc3C(=O)N21 (stereo partly drawn)	108.7	99.5	99.1	101.8	4.1	105.6
O=C(C1CCN(Cc2nc(Cc3cccc(F)c3)no2)CC1)N1CCOCC1	178.4*	109.7	112.9	132.3	-1.5	102.2
COc1ccc(NC(=O)Nc2ccncc2)c(OC)c1	100.3	98.1	97.9	98.3	-5.8	99.9
CCCn1cc(S(=O)(=O)CC(=O)Nc2ccc(OCC)cc2)c2ccccc21	505.5*[may fluoresce violet]	24.0	u	88.3	1.8	58.9
CCCCNS(=O)(=O)c1ccc2nc(-c3cccnc3)cc(C(=O)NC3CCCC3)c2c1	200.4*[may fluoresce violet]	27.9	u	94.5	12.4	49.5*[may fluoresce violet]
CCn1cc(S(=O)(=O)CC(=O)Nc2ccc3c(c2)OCCO3)c2ccccc21	226.0*[may fluoresce violet]	u	u	83.8	4.7	23.3*[may fluoresce violet]
O=C(COC(=O)COc1ccccc1[N+](=O)[O-])NC1CCCCC1	102.9	99.2	101.5	104.2	3.7	99.5
Cc1ccc(C)c(NC(=O)CSc2nnc(-c3cc(C)[nH]n3)n2N)c1	95.0	101.2	96.9	95.8	10.8	99.3
Cc1cccc(NC(=O)Nc2cc(C)on2)c1	242.0*[may fluoresce violet]	u	u	u	-13.1	13.7*[may fluoresce violet]
COCCCNC(=O)c1ccc2c3c(onc13)-c1ccccc1C2=O	97.1	83.7	105.1	190.0*	-160.8	72.8
CCc1ccc(/C=C2\Oc3c(ccc(O)c3CN3CCN(CCO)CC3)C2=O)cc1	192.4*[may fluoresce violet]	20.1	u	96.5	8.9	45.5*[may fluoresce violet]
Cc1nnc(NC(=O)CSc2nnc(CC(=O)Nc3ccccc3C)n2C)s1	98.0	96.2	98.7	91.1	14.9	101.3
